Active and inactive are the calls of the source. Rule for the calls: active = hit-call score of the fitted dose curve at least 0.9, where 1 is the maximum; inactive = score below 0.9.
Experiments:
Conditions in all cases: mRNA level, 48 h; actives raise or lower the signal
[1] = read-out: JUN Transcription Factor, JUN (gene 3725); assay: LTEA_HepaRG_JUN: Life Technologies and Expression Analysis (LTEA) Assay for JUN Transcription Factor using HepaRG (AID 2283513)
Summary of the method: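 Cells plated 48 h, medium switched to serum-free induction medium, then dosed 48 h (100 uM top, half-log dilutions, 0.5% DMSO). RNA isolated; JUN measured by qRT-PCR against three housekeeping genes; gain or loss fitted relative to DMSO.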

[2] = read-out: Lipase C (LIPC), LIPC (gene 3990); assay: LTEA_HepaRG_LIPC: Life Technologies and Expression Analysis (LTEA) Assay for Lipase C (LIPC) using HepaRG (AID 2283514)
Summary of the method: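 Differentiated human HepaRG cells in serum-free induction medium were exposed in duplicate for 48 h to eight concentrations (top 100 uM, half-log steps, 0.5% DMSO). LIPC mRNA was quantified by TaqMan qRT-PCR, normalized to ACTB, GAPDH and POLR2A, with bidirectional fitting versus DMSO.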

[3] = read-out: Lipoprotein lipase (LPL), LPL (gene 4023); assay: LTEA_HepaRG_LPL: Life Technologies and Expression Analysis (LTEA) Assay for Lipoprotein lipase (LPL) using HepaRG (AID 2283515)
Summary of the method: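 Differentiated human HepaRG cells in serum-free induction medium were exposed in duplicate for 48 h to eight half-log concentrations (top 100 uM) in 0.5% DMSO. LPL mRNA was quantified by TaqMan qRT-PCR, normalized to ACTB, GAPDH and POLR2A.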

[4] = read-out: MicroRNA 122 (MIR122), gene 406906; assay: LTEA_HepaRG_MIR122: Life Technologies and Expression Analysis (LTEA) Assay for MicroRNA 122 (MIR122) using HepaRG (AID 2283516); note: the transcript read is the microRNA miR-122
Summary of the method: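 HepaRG plated 48 h, switched to serum-free induction medium, then treated in duplicate for 48 h (100 uM top, half-log steps, 0.5% DMSO vehicle). RNA isolated, qRT-PCR performed, concentration-response fitted both directions relative to DMSO.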

[5] = read-out: matrix metalloproteinase-10 (MMP10), MMP10 (gene 4319); assay: LTEA_HepaRG_MMP10: Life Technologies and Expression Analysis (LTEA) Assay for matrix metalloproteinase-10 (MMP10) using HepaRG (AID 2283517)
Summary of the method: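 HepaRG, collagen I, ~100,000 cells/well; serum-free induction medium; 48 h exposure, duplicate, 8-pt half-log to 100 uM, 0.5% DMSO. Readout: TaqMan qRT-PCR, normalized to ACTB/GAPDH/POLR2A; bidirectional fit vs DMSO.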

MYC, MYC (gene 4609) = assay: LTEA_HepaRG_MYC: Life Technologies and Expression Analysis (LTEA) Assay for MYC using HepaRG (AID 2283518)
Summary of the method: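 HepaRG, ~100,000 cells/well, collagen I; 48 h plating; serum-free induction medium; 48 h dosing, duplicate, 100 uM top, half-log, 0.5% DMSO; total RNA → qRT-PCR MYC; gain/loss fit vs DMSO.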

[6] = read-out: matrix metalloproteinase-3 (MMP3), MMP3 (gene 4314); assay: LTEA_HepaRG_MMP3: Life Technologies and Expression Analysis (LTEA) Assay for matrix metalloproteinase-3 (MMP3) using HepaRG (AID 2283519)
Summary of the method: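 Differentiated human HepaRG cells, plated 48 h on collagen I, were exposed in duplicate for 48 h in serum-free induction medium to eight half-log concentrations up to 100 uM in 0.5% DMSO. MMP3 mRNA was quantified by TaqMan qRT-PCR, normalised to ACTB, GAPDH and POLR2A.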

[7] = read-out: Paternally Expressed 10 (PEG10), PEG10 (gene 23089); assay: LTEA_HepaRG_PEG10: Life Technologies and Expression Analysis (LTEA) Assay for Paternally Expressed 10 (PEG10) using HepaRG (AID 2283520)
Summary of the method: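 HepaRG, 48 h post-plating → serum-free induction medium → 48 h chemical exposure (duplicate, 8-pt, max 100 uM, half-log, 0.5% DMSO) → lysis in RLT → TaqMan qRT-PCR for PEG10, ACTB/GAPDH/POLR2A normalisation.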

[8] = read-out: Nuclear factor NF-kappa-B p105 subunit (Homo sapiens) (UniProt P19838); assay: LTEA_HepaRG_NFKB1: Life Technologies and Expression Analysis (LTEA) Assay for Nuclear Factor Kappa B Subunit 1 (NFKB1) using HepaRG (AID 2283521)
Summary of the method: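 HepaRG, 48 h exposure; 8-pt half-log series from 100 uM in 0.5% DMSO; duplicates. Readout: NFKB1 mRNA by qRT-PCR (Fluidigm arrays), housekeeping-normalized. Gain/loss fit vs DMSO baseline.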

[9] = read-out: Protein phosphatase 2A (PPP2R4), PTPA (gene 5524); assay: LTEA_HepaRG_PPP2R4: Life Technologies and Expression Analysis (LTEA) Assay for Protein phosphatase 2A (PPP2R4) using HepaRG (AID 2283522)
Summary of the method: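 Readout is PPP2R4 transcript level by microfluidic qRT-PCR after 48 h chemical treatment of human HepaRG liver cells. Concentrations spanned 100 uM downward in half-log steps; gain or loss of signal was fitted relative to DMSO.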

[10] = read-out: Phosphatase and tensin (PTEN), PTEN (gene 5728); assay: LTEA_HepaRG_PTEN: Life Technologies and Expression Analysis (LTEA) Assay for Phosphatase and tensin (PTEN) using HepaRG (AID 2283523)
Summary of the method: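 Differentiated human HepaRG cells, plated 48 h then switched to serum-free induction medium, were exposed in duplicate for 48 h to eight half-log concentrations up to 100 uM in 0.5% DMSO. PTEN mRNA measured by TaqMan qRT-PCR, normalized to ACTB/GAPDH/POLR2A, bidirectional fit versus DMSO.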

[11] = read-out: solute carrier (SLC22A1), SLC22A1 (gene 6580); assay: LTEA_HepaRG_SLC22A1: Life Technologies and Expression Analysis (LTEA) Assay for solute carrier (SLC22A1) using HepaRG (AID 2283524)
Summary of the method: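 Human HepaRG cells were plated 48 h, switched to serum-free induction medium, then exposed in duplicate for 48 h to 8-point half-log series from 100 uM in 0.5% DMSO. SLC22A1 mRNA measured by qRT-PCR, normalized to ACTB/GAPDH/POLR2A, fitted bidirectionally versus DMSO.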

[12] = read-out: Pyruvate Dehydrogenase Kinase 4 (PDK4), PDK4 (gene 5166); assay: LTEA_HepaRG_PDK4: Life Technologies and Expression Analysis (LTEA) Assay for Pyruvate Dehydrogenase Kinase 4 (PDK4) using HepaRG (AID 2283525)
Summary of the method: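 Differentiated human HepaRG cells, pre-cultured 48 h, were exposed in duplicate for 48 h in serum-free induction medium to eight half-log concentrations up to 100 uM in 0.5% DMSO. PDK4 mRNA was quantified by qRT-PCR, normalized to ACTB, GAPDH and POLR2A, bidirectional fitting versus DMSO.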

[13] = read-out: NAD(P)H dehydrogenase [quinone] 1 (NQO1), NQO1 (gene 1728); assay: LTEA_HepaRG_NQO1: Life Technologies and Expression Analysis (LTEA) Assay for NAD(P)H dehydrogenase [quinone] 1 (NQO1) using HepaRG (AID 2283526)
Summary of the method: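 HepaRG, 48 h post-plating → serum-free induction medium → test chemical 48 h (duplicate, 100 uM top, half-log x8, 0.5% DMSO) → RNA isolation → qRT-PCR, ACTB/GAPDH/POLR2A normalization; bidirectional curve fit vs DMSO baseline.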

[14] = read-out: Nuclear factor erythroid 2-related factor 2 (Homo sapiens) (UniProt Q16236); assay: LTEA_HepaRG_NFE2L2: Life Technologies and Expression Analysis (LTEA) Assay for Nuclear factor erythroid 2-related factor 2 (NFE2L2) Transcription Factor using HepaRG (AID 2283527)
Summary of the method: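 Differentiated human HepaRG cells in serum-free induction medium were exposed for 48 h to eight concentrations (top 100 uM, half-log dilutions, 0.5% DMSO), in duplicate. NFE2L2 mRNA was quantified by TaqMan qRT-PCR, normalized to ACTB, GAPDH and POLR2A, with bidirectional fitting versus DMSO.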

[15] = read-out: succinate dehydrogenase complex iron sulfur subunit B (SDHB), SDHB (gene 6390); assay: LTEA_HepaRG_SDHB: Life Technologies and Expression Analysis (LTEA) Assay for succinate dehydrogenase complex iron sulfur subunit B (SDHB) using HepaRG (AID 2283528)
Summary of the method: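 Readout is SDHB transcript level by qRT-PCR, normalised to three housekeeping genes and fitted bidirectionally against 0.5% DMSO vehicle. Human HepaRG cells were treated for 48 h at up to 100 uM.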

[16] = read-out: solute carrier (SLCO1B1), SLCO1B1 (gene 10599); assay: LTEA_HepaRG_SLCO1B1: Life Technologies and Expression Analysis (LTEA) Assay for solute carrier (SLCO1B1) using HepaRG (AID 2283530)
Summary of the method: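 HepaRG, serum-free induction medium, 48 h dosing, 8-pt half-log from 100 uM, 0.5% DMSO vehicle, duplicates. Readout: SLCO1B1 mRNA, qRT-PCR, ACTB/GAPDH/POLR2A normalization; up or down fit vs DMSO.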

[17] = read-out: sulfotransferase 2A1 (SULT2A1), SULT2A1 (gene 6822); assay: LTEA_HepaRG_SULT2A1: Life Technologies and Expression Analysis (LTEA) Assay for sulfotransferase 2A1 (SULT2A1) using HepaRG (AID 2283531)
Summary of the method: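 Transcript levels of SULT2A1, quantified by qRT-PCR and normalized to three housekeeping genes, serve as the readout. Human HepaRG cultures receive test chemicals for 48 h at up to 100 uM in half-log steps, with 0.5% DMSO vehicle.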

[18] = read-out: Transforming Growth Factor (TGFA), TGFA (gene 7039); assay: LTEA_HepaRG_TGFA: Life Technologies and Expression Analysis (LTEA) Assay for Transforming Growth Factor (TGFA) using HepaRG (AID 2283532)
Summary of the method: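 Differentiated human HepaRG cells, plated 48 h then switched to serum-free induction medium, were exposed in duplicate for 48 h to 8-point half-log series from 100 uM in 0.5% DMSO. TGFA mRNA measured by qRT-PCR, normalized to ACTB/GAPDH/POLR2A, bidirectional fit versus DMSO.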

[19] = read-out: Signal transducer and activator of transcription 3 (Homo sapiens) (UniProt P40763); assay: LTEA_HepaRG_STAT3: Life Technologies and Expression Analysis (LTEA) Assay for Signal transducer and activator of transcription (STAT3) using HepaRG (AID 2283529)
Summary of the method: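 Differentiated human HepaRG cells in serum-free induction medium were exposed in duplicate for 48 h to eight half-log concentrations up to 100 uM in 0.5% DMSO. STAT3 mRNA was quantified by TaqMan qRT-PCR, normalized to ACTB, GAPDH and POLR2A, and fitted bidirectionally against DMSO.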

Measured: AC50

Sequence of Nuclear factor NF-kappa-B p105 subunit (Homo sapiens) (P19838 whole entry, looked up): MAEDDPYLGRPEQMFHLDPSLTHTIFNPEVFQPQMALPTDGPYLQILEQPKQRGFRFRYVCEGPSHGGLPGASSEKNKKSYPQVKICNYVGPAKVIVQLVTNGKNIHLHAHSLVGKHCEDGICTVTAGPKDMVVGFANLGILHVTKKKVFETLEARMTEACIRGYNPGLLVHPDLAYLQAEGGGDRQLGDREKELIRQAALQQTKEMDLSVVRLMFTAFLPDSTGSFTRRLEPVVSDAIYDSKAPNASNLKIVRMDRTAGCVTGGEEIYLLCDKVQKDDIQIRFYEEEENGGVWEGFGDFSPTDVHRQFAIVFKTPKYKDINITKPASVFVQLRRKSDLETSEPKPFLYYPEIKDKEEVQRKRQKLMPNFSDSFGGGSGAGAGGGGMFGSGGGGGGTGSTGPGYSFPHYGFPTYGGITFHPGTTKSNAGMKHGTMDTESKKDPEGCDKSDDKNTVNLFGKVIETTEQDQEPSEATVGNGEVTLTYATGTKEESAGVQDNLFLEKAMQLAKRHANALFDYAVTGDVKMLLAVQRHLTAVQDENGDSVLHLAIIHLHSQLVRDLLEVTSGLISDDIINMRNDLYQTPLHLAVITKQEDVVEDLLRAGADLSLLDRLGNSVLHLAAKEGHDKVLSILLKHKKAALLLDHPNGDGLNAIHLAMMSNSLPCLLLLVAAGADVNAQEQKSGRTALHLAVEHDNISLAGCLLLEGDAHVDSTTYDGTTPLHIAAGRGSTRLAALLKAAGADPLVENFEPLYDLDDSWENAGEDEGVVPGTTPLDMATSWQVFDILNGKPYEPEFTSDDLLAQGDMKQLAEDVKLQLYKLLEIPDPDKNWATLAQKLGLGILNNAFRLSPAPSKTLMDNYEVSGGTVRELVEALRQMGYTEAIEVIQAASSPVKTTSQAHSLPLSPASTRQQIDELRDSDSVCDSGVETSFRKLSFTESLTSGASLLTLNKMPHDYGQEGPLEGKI
Sequence of Nuclear factor erythroid 2-related factor 2 (Homo sapiens) (Q16236 whole entry, looked up): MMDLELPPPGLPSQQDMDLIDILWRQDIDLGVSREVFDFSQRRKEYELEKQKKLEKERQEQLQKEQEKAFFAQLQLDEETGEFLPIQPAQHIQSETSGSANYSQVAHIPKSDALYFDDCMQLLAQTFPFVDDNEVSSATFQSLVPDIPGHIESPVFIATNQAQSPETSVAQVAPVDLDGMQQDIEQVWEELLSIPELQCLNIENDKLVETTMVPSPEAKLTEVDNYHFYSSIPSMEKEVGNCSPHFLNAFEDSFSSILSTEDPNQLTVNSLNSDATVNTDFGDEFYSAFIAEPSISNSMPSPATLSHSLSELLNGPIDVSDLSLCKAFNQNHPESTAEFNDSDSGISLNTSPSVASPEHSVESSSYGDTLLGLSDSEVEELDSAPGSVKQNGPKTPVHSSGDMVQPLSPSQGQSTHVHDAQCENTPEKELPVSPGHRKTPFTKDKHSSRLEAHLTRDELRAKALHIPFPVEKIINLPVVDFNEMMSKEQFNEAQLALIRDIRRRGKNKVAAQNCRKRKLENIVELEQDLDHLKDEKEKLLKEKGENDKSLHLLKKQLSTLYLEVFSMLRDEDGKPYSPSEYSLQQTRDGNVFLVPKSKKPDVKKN
Sequence of Signal transducer and activator of transcription 3 (Homo sapiens) (P40763 whole entry, looked up): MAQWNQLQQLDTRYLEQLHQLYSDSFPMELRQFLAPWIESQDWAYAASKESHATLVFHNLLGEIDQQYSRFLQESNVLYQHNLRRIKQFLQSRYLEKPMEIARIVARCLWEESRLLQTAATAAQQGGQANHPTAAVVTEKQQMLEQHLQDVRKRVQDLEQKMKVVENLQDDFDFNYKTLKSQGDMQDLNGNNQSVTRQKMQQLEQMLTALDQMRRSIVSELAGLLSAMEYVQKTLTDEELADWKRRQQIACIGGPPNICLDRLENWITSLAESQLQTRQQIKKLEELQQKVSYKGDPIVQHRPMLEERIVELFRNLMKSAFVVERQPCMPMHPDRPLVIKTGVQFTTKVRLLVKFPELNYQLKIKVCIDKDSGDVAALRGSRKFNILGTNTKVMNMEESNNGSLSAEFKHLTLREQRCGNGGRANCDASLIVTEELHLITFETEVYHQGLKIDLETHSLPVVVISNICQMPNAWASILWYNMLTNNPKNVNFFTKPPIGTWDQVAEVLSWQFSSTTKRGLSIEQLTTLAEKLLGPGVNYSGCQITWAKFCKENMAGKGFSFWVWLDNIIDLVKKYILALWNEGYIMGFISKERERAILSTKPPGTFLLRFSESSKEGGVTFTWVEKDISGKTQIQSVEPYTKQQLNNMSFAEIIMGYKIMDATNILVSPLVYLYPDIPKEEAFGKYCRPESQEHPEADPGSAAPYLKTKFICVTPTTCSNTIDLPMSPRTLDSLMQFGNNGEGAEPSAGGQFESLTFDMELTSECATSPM

Cc1c(F)c(F)c(COC(=O)C2C(/C=C(\Cl)C(F)(F)F)C2(C)C)c(F)c1F (stereo not given)
active: [11] 12.3 µM
not listed: [19]
inactive: all other assays above

CCNc1nc(Cl)nc(NC(C)C)n1
not listed: [10]
inactive: all other assays above

Cc1ccc(-c2c(Cl)nc(C#N)n2S(=O)(=O)N(C)C)cc1
inactive: [1] | [3] | [5] | [6] | [13] | [14] | [18]
active: [2] 50 µM | [4] 10.2 µM | MYC, MYC (gene 4609) 13.1 µM | [7] 7.7 µM | [8] 50 µM | [9] 32.2 µM | [10] 16.8 µM | [11] 50 µM | [12] 50 µM | [15] 2.73 µM | [16] 31.1 µM | [17] 10.3 µM

CNC(=O)ON=CC(C)(C)SC
not listed: [10]
inactive: all other assays above

N#Cc1cc(Br)c(O)c(Br)c1
active: [1] 24.2 µM | [2] 23.5 µM | [4] 14.2 µM | [6] 2.69 µM | [7] 10.5 µM | [8] 5.8 µM | [9] 10.7 µM | [11] 16.2 µM | [12] 9.64 µM | [13] 11.9 µM | [14] 10.3 µM | [15] 7.28 µM | [19] 3.27 µM | [16] 17.8 µM | [17] 25.7 µM
inactive: [3] | [5] | MYC, MYC (gene 4609) | [18]

CC(C)Oc1cc(-n2nc(C(C)(C)C)oc2=O)c(Cl)cc1Cl
active: [2] 50 µM | [3] 85.5 µM | [4] 50 µM | MYC, MYC (gene 4609) 89.1 µM | [7] 5.57 µM | [11] 42.8 µM | [12] 11.6 µM | [17] 80.9 µM
not listed: [19]
inactive: all other assays above

CC(Oc1ccc(Cl)cc1Cl)C(=O)O (stereo not given)
active: [12] 50 µM
not listed: [10] | [19]
inactive: all other assays above

CC(C)C1(C)N=C(c2nc3ccccc3cc2C(=O)O)NC1=O (stereo not given)
not listed: [10] | [19]
inactive: all other assays above

CCCCNC(=O)n1c(NC(=O)OC)nc2ccccc21
not listed: [19]
inactive: all other assays above

CCON=C(CC)C1=C(O)CC(c2c(C)cc(C)cc2C)CC1=O (stereo not given)
not listed: [10] | [19]
inactive: all other assays above

CON(C)C(=O)Nc1ccc(Cl)c(Cl)c1
active: [2] 31.6 µM | [3] 12.5 µM | MYC, MYC (gene 4609) 78.6 µM | [7] 65.3 µM | [11] 50 µM | [14] 86.9 µM
not listed: [10] | [19]
inactive: all other assays above
